This is an account of results in PubChem BioAssay.

Molecules are shown by their SMILES. Unmarked numbers belong to inactive results. For some of these results: Entries with a potency or affinity are not part of this list. Active and inactive are the calls of the source. Unless noted, how the calls were made is not given here.

Assay [1] can be described thus: antimalarial activity against Dd2 strain (AID 2302;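 active means growth inhibition above 50% at the single 2 µM test dose, taken to imply half-maximal potency below 2 µM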;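 further: 0% = DMSO untreated growth and 100% = chloroquine plus artemisinin killed control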). The conditions noted are these: P. falciparum Dd2 in RBCs, LDH growth readout, 72 h; at 2 µM; hits give high values.
Assay [2] in a line: human hepatoma cell viability loss – ATP luminescence, cytotoxicity control for P. falciparum antimalarial project, primary screen (AID 2303;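 active means inhibition above 50%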;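 further: 0% = DMSO wells and 100% = digitonin-killed cells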). The conditions noted are these: HepG2 viability, 24-48 h, at 10 µM, hits give high values.
For assay [3], the target named is L-lactate dehydrogenase (Plasmodium falciparum (isolate CDC / Honduras)) (UniProt Q27743). Nature of the assay: PfLDH activity inhibition – cell lysate, 3D7 strain, counter-screen for P. falciparum growth inhibition project (AID 2304).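 Further: 0% = vehicle and 100% = reference inhibitor.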 Particulars: P. falciparum 3D7 crude extract, LDH APAD/NBT absorbance; at 2 µM; hits give high values.
Assay [4] in a line: inhibition of 3D7 malaria parasite growth – strain 3D7 (AID 2306).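 Further: 0% = DMSO wells and 100% = chloroquine plus artemisinin control wells.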 The conditions noted are these: P. falciparum 3D7 erythrocytic growth, LDH absorbance, 72 h; at 2 µM; hits give high values.
Assay [5] has as its target Calcium-dependent protein kinase 1 (Plasmodium falciparum (isolate 3D7)) (UniProt P62344). Put plainly: PfCDPK1 kinase inhibitors, biochemical, TCAMS library (AID 1159585; cut-off not given, nearly all actives have IC50 up to about 0.98 µM;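 further: inhibitors leave more ATP so luminescence rises with inhibition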). Particulars: recombinant PfCDPK1, Kinase-Glo ATP depletion luminescence.
Assay [6] has as its target Plasmodium falciparum protein kinase 6 (PK6, PF3D7_1337100) (UniProt Q8IDW1). Put plainly: PfPK6 kinase inhibitors, biochemical, TCAMS library (AID 1159586). The conditions noted are these: recombinant PfPK6, Kinase-Glo ATP depletion luminescence.
The target of assay [7] is Protein kinase 7 (PK7), Plasmodium falciparum 3D7 (PF3D7_0213400) (UniProt Q7YTF7). Nature of the assay: inhibition of Plasmodium PK7 catalytic activity – biochemical, TCAMS antimalarial set, Kinase-Glo luminescence (AID 1159587). The conditions noted are these: recombinant PfPK7, Kinase-Glo ATP depletion luminescence.
Assay [8] concerns the target Calcium-dependent protein kinase 4 (Plasmodium falciparum (isolate 3D7)) (UniProt Q8IBS5). Put plainly: PfCDPK4 kinase inhibitors, biochemical, TCAMS library (AID 1159588; cut-off not given, nearly all actives have IC50 up to about 0.91 µM). Particulars: recombinant PfCDPK4, Kinase-Glo ATP depletion luminescence.

Sequence of Plasmodium falciparum protein kinase 6 (PK6, PF3D7_1337100) (Q8IDW1 1-305): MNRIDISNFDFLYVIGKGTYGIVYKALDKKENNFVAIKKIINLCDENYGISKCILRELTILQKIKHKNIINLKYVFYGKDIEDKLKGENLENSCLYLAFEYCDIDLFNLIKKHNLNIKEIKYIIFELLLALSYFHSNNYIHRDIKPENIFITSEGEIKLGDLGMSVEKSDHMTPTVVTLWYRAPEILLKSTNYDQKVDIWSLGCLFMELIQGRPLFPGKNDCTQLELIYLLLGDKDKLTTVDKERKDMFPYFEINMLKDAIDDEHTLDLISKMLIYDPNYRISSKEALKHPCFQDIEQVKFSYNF
Sequence of Calcium-dependent protein kinase 1 (Plasmodium falciparum (isolate 3D7)) (P62344 whole entry, looked up): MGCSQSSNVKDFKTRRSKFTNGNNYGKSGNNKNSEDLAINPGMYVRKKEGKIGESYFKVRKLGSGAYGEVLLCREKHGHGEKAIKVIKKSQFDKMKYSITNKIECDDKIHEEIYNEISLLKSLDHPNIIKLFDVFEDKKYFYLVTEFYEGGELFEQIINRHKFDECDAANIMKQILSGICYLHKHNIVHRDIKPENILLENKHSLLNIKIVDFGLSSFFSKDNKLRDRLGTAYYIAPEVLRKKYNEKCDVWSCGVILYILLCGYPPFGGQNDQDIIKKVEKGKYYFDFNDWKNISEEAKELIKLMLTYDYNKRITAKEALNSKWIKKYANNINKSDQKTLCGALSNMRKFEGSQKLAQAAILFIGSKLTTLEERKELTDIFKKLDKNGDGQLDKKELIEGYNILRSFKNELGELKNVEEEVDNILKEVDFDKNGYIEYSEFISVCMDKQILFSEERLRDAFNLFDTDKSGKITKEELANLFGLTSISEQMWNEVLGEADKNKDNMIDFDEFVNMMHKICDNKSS
Sequence of Calcium-dependent protein kinase 4 (Plasmodium falciparum (isolate 3D7)) (Q8IBS5 whole entry, looked up): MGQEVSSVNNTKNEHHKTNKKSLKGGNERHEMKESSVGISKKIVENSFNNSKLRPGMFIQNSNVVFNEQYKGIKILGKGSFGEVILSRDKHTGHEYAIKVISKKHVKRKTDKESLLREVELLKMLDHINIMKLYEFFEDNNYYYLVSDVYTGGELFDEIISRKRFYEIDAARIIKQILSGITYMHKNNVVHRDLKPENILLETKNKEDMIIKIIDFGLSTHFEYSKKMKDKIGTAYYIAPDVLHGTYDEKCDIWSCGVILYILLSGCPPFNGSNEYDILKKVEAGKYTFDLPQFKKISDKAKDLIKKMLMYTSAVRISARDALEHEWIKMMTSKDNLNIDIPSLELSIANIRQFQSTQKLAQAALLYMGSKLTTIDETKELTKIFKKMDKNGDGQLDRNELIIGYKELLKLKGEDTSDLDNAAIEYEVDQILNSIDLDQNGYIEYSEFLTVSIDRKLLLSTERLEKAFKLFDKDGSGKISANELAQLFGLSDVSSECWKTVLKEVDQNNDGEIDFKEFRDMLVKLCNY
Sequence of L-lactate dehydrogenase (Plasmodium falciparum (isolate CDC / Honduras)) (Q27743 whole entry, looked up): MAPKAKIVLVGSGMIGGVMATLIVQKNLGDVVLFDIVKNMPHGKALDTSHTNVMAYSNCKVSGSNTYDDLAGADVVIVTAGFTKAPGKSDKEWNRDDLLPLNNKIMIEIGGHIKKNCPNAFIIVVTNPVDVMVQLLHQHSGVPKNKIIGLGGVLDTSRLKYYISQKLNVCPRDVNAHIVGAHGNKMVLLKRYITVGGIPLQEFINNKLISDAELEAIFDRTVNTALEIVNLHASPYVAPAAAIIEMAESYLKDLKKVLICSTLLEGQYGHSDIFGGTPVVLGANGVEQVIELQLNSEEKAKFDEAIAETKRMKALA
Sequence of Protein kinase 7 (PK7), Plasmodium falciparum 3D7 (PF3D7_0213400) (Q7YTF7 1-343): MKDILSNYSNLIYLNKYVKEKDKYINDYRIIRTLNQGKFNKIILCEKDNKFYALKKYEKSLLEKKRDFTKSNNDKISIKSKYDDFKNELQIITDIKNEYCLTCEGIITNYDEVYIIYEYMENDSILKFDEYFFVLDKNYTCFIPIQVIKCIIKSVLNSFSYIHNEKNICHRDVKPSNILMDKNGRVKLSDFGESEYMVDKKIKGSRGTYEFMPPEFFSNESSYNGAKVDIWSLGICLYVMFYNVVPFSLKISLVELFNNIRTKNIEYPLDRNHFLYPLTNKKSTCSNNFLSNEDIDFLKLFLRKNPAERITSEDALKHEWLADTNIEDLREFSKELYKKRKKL

In the case of `CC(=O)NCCNc1nccc(N2CCc3ncnc(Nc4ccc(OCc5cccc(F)c5)c(Cl)c4)c3C2)n1`, the growth inhibition in assay [1] and in assay [4] was 100% (active) throughout. The inhibition in assay [2] was 10%; in assay [3], 5%. The result in assay [5], in assay [6], in assay [7] and in assay [8] was inactive.

With `O=C(Nc1cccc(CN2CCN(Cc3ccc(O)cc3)CC2)c1)c1cc2ccccc2o1`, the growth inhibition in assay [1] was 12%; in assay [4], 81% (active). Also, the figures for the inhibition in assay [2] and in assay [3] were 8% and -3%, respectively. The result in assay [5], in assay [6], in assay [7] and in assay [8] was inactive.

`Cc1cc(NCCC(=O)NCCOc2ccccc2)nc(NCCOc2ccccc2)n1`: the growth inhibition is 20% in assay [1] and 92% (active) in assay [4]. The inhibition in assay [2] was 8%; in assay [3], 0%. The outcome in assay [5], in assay [6], in assay [7] and in assay [8] was inactive.

On to `CNC(=O)c1cnc(Nc2ccc(N3CCN(C)CC3)c(C)c2)nc1NC`, for which the growth inhibition is 38% in assay [1] and 97% (active) in assay [4]. Further, the inhibition is 19% in assay [2] and -1% in assay [3]. Moreover, the outcome in assay [5], in assay [6], in assay [7] and in assay [8] was inactive.

With `CCN1CCC(N(CCCCCCc2ccc(C(F)(F)F)cc2)C(=O)Cn2c(CCc3cccc(F)c3F)cc(=O)c3ccccc32)CC1`, the growth inhibition in assay [1] was 82% (active); in assay [4] it was 88% (active). Further, the inhibition in assay [2] was 32%; in assay [3], -7%. Moreover, the outcome in assay [5], in assay [6], in assay [7] and in assay [8] was inactive.

With `O=C(NCCCN1CCN(c2cccc(Cl)c2)CC1)c1ccc(-c2nc3cc(Cl)c(Cl)cc3[nH]2)c(F)c1`, the growth inhibition is 72% (active) in assay [1] and 101% (active) in assay [4]. Further, the inhibition in assay [2] was 3%; in assay [3], 2%. Further, the outcome in assay [5], in assay [6], in assay [7] and in assay [8] was inactive.

Consider `Cc1ccc2c(NN=Cc3cccc([N+](=O)[O-])c3)cc(C)nc2c1`, for which the growth inhibition was 97% (active) in assay [1] and 102% (active) in assay [4]. Also, the results for the inhibition in assay [2] and in assay [3] were 33% and 5%, respectively. Moreover, the result in assay [5], in assay [6], in assay [7] and in assay [8] was inactive.

Take `CC1(C)N=C(N)N=C(N)N1OCCc1cccc2ccccc12`: the growth inhibition was 97% (active) in assay [1] and 95% (active) in assay [4]. In addition, the inhibition in assay [2] is 57% (active); in assay [3], -2%. The result in assay [5], in assay [6], in assay [7] and in assay [8] was inactive.

For the compound `CCNc1cc(C(=O)N[C@@H](Cc2ccccc2)[C@H](O)CNC(C)(C)CCCC(C)C)cc(N2CCCCS2(=O)=O)c1`, the growth inhibition in assay [1] and in assay [4] was 98% (active) in each case. Also, the figures for the inhibition in assay [2] and in assay [3] were 5% and 2%, respectively. Also, the outcome in assay [5], in assay [6], in assay [7] and in assay [8] was inactive.

For `Cc1ccc(C2=NNC3(S2)C(=O)Nc2ccc(C)cc23)cc1` (stereo not given), the growth inhibition in assay [1] is 89% (active); in assay [4], 95% (active). Moreover, the inhibition in assay [2] is 35%; in assay [3], 6%. The result in assay [5], in assay [6], in assay [7] and in assay [8] was inactive.

Take `O=C(Nc1cccc(-c2nn3ccccc3c2-c2ccnc(Nc3cccc(C(F)(F)F)c3)n2)c1)c1c(F)cccc1F`: the growth inhibition was 91% (active) in assay [1] and 97% (active) in assay [4]. Also, the inhibition in assay [2] was 43%; in assay [3], -2%. Besides, the outcome in assay [5], in assay [6], in assay [7] and in assay [8] was inactive.

On to `Cc1[nH]c(C)c(-c2ccc(-c3ccc(C(F)(F)F)cc3C(F)(F)F)nc2)c(=O)c1Br`, for which the growth inhibition in assay [1] and in assay [4] was 97% (active) each time. Besides, the inhibition in assay [2] was 30%; in assay [3], 5%. Further, the result in assay [5], in assay [6], in assay [7] and in assay [8] was inactive.

As to `COc1ccc(C(O)CNC(C)CCc2ccc(F)cc2)cc1C(F)(F)F` (stereo not given), the figures for the growth inhibition in assay [1] and in assay [4] were 98% (active) and 99% (active), respectively. Besides, the inhibition is 92% (active) in assay [2] and 3% in assay [3]. The result in assay [5], in assay [6], in assay [7] and in assay [8] was inactive.

For the compound `Fc1ccc(-c2oc(C3CCN(CCc4ccc(-c5nc(=S)o[nH]5)cc4)CC3)nc2COCC(F)(F)F)cc1`, the results for the growth inhibition in assay [1] and in assay [4] were 95% (active) and 97% (active), respectively. In addition, the inhibition in assay [2] is 5%; in assay [3], 3%. Also, the outcome in assay [5], in assay [6], in assay [7] and in assay [8] was inactive.

With `COc1ccc2c(c1C1CCN(CCCCNC(=O)c3ccc(-c4ccc(Cl)cn4)cc3)CC1)CCCC2`, the growth inhibition in assay [1] was 49%; in assay [4] it was 90% (active). Further, the inhibition in assay [2] is 29%; in assay [3], -2%. In addition, the outcome in assay [5], in assay [6], in assay [7] and in assay [8] was inactive.

On to `CCc1ccccc1N1CCN(CCCC(=O)c2ccc(NC(=O)c3ccc(Cl)cc3)cc2)CC1`, for which the results for the growth inhibition in assay [1] and in assay [4] were 4% and 90% (active), respectively. Further, the inhibition in assay [2] was 17%; in assay [3] it was 7%. The result in assay [5], in assay [6], in assay [7] and in assay [8] was inactive.

For the compound `Cc1cccc(Nc2nccc(NCC(O)c3cccc(C(F)(F)F)c3)n2)c1` (stereo not given), the results for the growth inhibition in assay [1] and in assay [4] were 94% (active) and 100% (active), respectively. Besides, the inhibition in assay [2] was 25%; in assay [3], -2%. Also, the outcome in assay [5], in assay [6], in assay [7] and in assay [8] was inactive.

As to `O=C(COC(=O)c1cccc(S(=O)(=O)N2CCc3ccccc32)c1)NNC(=O)c1cccs1`, the figures for the growth inhibition in assay [1] and in assay [4] were 4% and 96% (active), respectively. Further, the inhibition is 4% in assay [2] and 3% in assay [3]. Besides, the result in assay [5], in assay [6], in assay [7] and in assay [8] was inactive.

For the compound `CC(CN1CCN(C)CC1)C(=O)Nc1cccc(-c2ccc(-c3nc4ccccc4[nH]3)cc2)c1` (stereo not given), the values for the growth inhibition in assay [1] and in assay [4] were 38% and 95% (active), respectively. In addition, the inhibition is 2% in assay [2] and -1% in assay [3]. Also, the result in assay [5], in assay [6], in assay [7] and in assay [8] was inactive.

For the compound `O=C(CN1CCN(S(=O)(=O)C=Cc2ccccc2)CC1)Nc1cc(C(F)(F)F)ccc1Cl`, the growth inhibition in assay [1] is 63% (active); in assay [4], 96% (active). The values for the inhibition in assay [2] and in assay [3] were 23% and 5%, respectively. The result in assay [5], in assay [6], in assay [7] and in assay [8] was inactive.
